Values joined by “and” are separate entries in the source; they are usually repeats but may differ in a detail not shown here. Equal entries are not always repeated. Active and inactive are the calls of the source. The calls were made as follows: active = hit-call score of the fitted dose curve at least 0.9, where 1 is the maximum; inactive = score below 0.9.
read-out: Plasminogen Activator Inhibitor-1 (PAI1), SERPINE1 (gene 5054); experiment: BSK_BF4T_PAI1: BioMAP Diversity Plus: BF4T Assay for Plasminogen Activator Inhibitor-1 (PAI1) Biomarker Activity (AID 2284273); details: primary human bronchial epithelial cells with fibroblasts
Experimental: BSK_BF4T is a cell-based, multiplexed-readout assay that uses bronchial epithelial cells and dermal fibroblasts, a human vascular primary cell, with measurements taken at 24 hours after chemical dosing in a microplate: 96-well plate.BSK_BF4T_PAI1 is an assay component measured in the BSK_BF4T assay. It measures PAI-1 antibody related to regulation of gene expression using ELISA technology.Data from the assay component BSK_BF4T_PAI1 was analyzed at the endpoint, BSK_BF4T_PAI1, in the positive analysis fitting direction relative to DMSO as the negative control and baseline of activity. Using a type of binding reporter, gain or loss-of-signal activity can be used to understand protein changes. To generalize the intended target to other relatable targets, this assay endpoint is annotated to the 'cytokine' intended target family, where the subfamily is 'plasmogen activator inhibitor'.
The levels of cell surface (or secreted, indicated by the prefix "s") biomarker endpoints were measured by ELISA. Overt cytotoxicity to cells in confluent adherent cultures (all systems other than the BT system) was assessed by measuring total protein levels using sulforhodamine B (SRB) staining in parallel cultures at the time of biomarker measurements, indicated as SRB endpoints. For proliferation assays for adherent cell types, individual cell types are cultured at sub-confluence and relative cell numbers quantified by SRB staining at time points optimized for each system (48 h: 3C and CASM3C systems; 72 h: BT and HDF3CGF systems; 96 h: SAg system). SRB was performed by staining cells with 0.1% SRB after fixation with 10% TCA and reading wells at 560 nm.Viability and proliferation of PBMC (T cells) was quantified by Alamar Blue reduction for the SAg and BT systems. For PBMC viability (referred to as PBMC Cytotoxicity within the assay endpoint names), cells were plated (75,000/well in a 96-well plate) and then chemical samples added for 1 h before addition of activators, SEB and TSST-1 (20 ng/mL final concentration each). Cells were incubated for 90 h. Then, Alamar Blue (20 uL/well) (Invitrogen, Cat DAL1100) was added for 6 h, and the plates were read with a fluorescence microplate reader at 546/580 nm (excitation/emission). For PBMC proliferation, cells were plated and activated as above but incubated for only 16 h prior to addition of Alamar Blue. Plates were read after 6 h.

SMILES | outcome | AC50
OCC(F)(F)C(F)(F)C(F)(F)C(F)(F)C(F)(F)C(F)(F)CO | inactive | –
NS(=O)(=O)C(F)(F)C(F)(F)C(F)(F)C(F)(F)C(F)(F)C(F)(F)F | inactive | –
NCC(F)(F)C(F)(F)C(F)(F)C(F)(F)C(F)(F)C(F)(F)C(F)(F)C(F)(F)F | inactive | –
NCC(F)(F)C(F)(F)C(F)(F)C(F)(F)C(F)(F)C(F)(F)F | inactive | –
FC(F)(F)C(F)(F)C(F)(F)C(F)(F)C(F)(F)C(F)(F)C(F)(F)CCI | inactive | –
C[Si](Cl)(Cl)CCC(F)(F)C(F)(F)C(F)(F)C(F)(F)C(F)(F)C(F)(F)F | inactive | –
C=CC(=O)OCC(F)(F)C(F)(F)C(F)(F)C(F)(F)C(F)(F)C(F)(F)C(F)(F)C(F)F | inactive | –
CO[Si](C)(CCC(F)(F)C(F)(F)C(F)(F)C(F)(F)C(F)(F)C(F)(F)F)OC | inactive | –
O=C(O)C(F)(F)C(F)(F)C(F)(F)C(F)(F)C(F)(F)C(F)(F)C(F)F | inactive | –
OCC(F)(F)C(F)(F)C(F)(F)CO | inactive | –
OCCCCC(F)(F)C(F)(F)C(F)(F)C(F)(F)F | inactive | –
FC(F)(F)C(F)(F)C(F)(F)CC1CO1 (stereo not given) | inactive | –
O=C(O)CCC(F)(F)C(F)(F)C(F)(F)F | inactive | –
C=C(C)C(=O)OCC(F)(F)C(F)(F)C(F)(F)C(F)F | inactive | –
O=C(O)C(F)(F)C(F)(F)C(F)(F)C(=O)O | inactive | –
FC(F)(F)C(F)(F)C(F)(F)C(F)(F)C(F)(F)C(F)(F)CC[Si](Cl)(Cl)Cl | inactive | –
O=C(O)C(F)(F)OC(F)(F)C(F)(F)OC(F)(F)C(F)(F)OC(F)(F)F | inactive | –
NC(=O)C(F)(F)C(F)(F)C(F)(F)C(F)F | inactive | –
CCN(CCO)S(=O)(=O)C(F)(F)C(F)(F)C(F)(F)C(F)(F)C(F)(F)C(F)(F)C(F)(F)C(F)(F)F | inactive | –
NC(O)(C(F)(F)F)C(F)(F)F | inactive | –

SMILES | outcome | AC50
O=C(O)CCC(F)(F)C(F)(F)C(F)(F)C(F)(F)C(F)(F)C(F)(F)C(F)(F)F | inactive | –
NC(=O)C(F)(F)C(F)(F)C(F)(F)F | inactive | –
CN(C(=O)C(F)(F)C(F)(F)C(F)(F)F)[Si](C)(C)C | inactive | –
OCC(F)(F)C(F)(F)C(F)(F)C(F)(F)C(F)(F)C(F)(F)C(F)(F)C(F)(F)CO | – | 15.1 µM (active) and 13.6 µM (active)
O=S(=O)(OCC(F)(F)F)C(F)(F)C(F)(F)C(F)(F)C(F)(F)F | inactive | –
COC(F)(C(F)F)C(F)(F)F (stereo not given) | inactive | –
O=C(O)C(F)(F)C(F)(F)C(F)(F)OC(F)(F)F | inactive | –
O=C(O)C(F)(F)C(F)(F)C(F)(F)OC(F)(C(F)(F)F)C(F)(F)F | inactive | –
OC(O)C(F)(F)C(F)(F)F | inactive | –
NC(=O)C(F)(F)C(F)(F)C(F)(F)C(F)(F)C(F)(F)C(F)(F)C(F)(F)F | inactive | –
O=S(=O)(O)CCC(F)(F)C(F)(F)C(F)(F)C(F)(F)C(F)(F)C(F)(F)C(F)(F)C(F)(F)F | inactive | –
OCC(O)CC(F)(F)C(F)(F)C(F)(F)C(F)(F)F (stereo not given) | inactive | –
O=S(=O)(Cl)C(F)(F)C(F)(F)C(F)(F)C(F)(F)C(F)(F)C(F)(F)C(F)(F)C(F)(F)F | – | 44.9 µM (active) and 44.6 µM (active)
O=C(F)C1(F)C(F)(F)C(F)(F)C(F)(F)C(F)(F)C1(F)F | inactive | –
O=C(Cl)C(F)(F)C(F)(F)C(F)(F)C(F)(F)C(F)(F)C(F)(F)F | inactive | –
O=C(Cl)C(F)(F)C(F)(F)C(F)(F)C(F)(F)C(F)(F)C(F)(F)C(F)(F)F | inactive | –
C=CC(=O)OCCC(F)(F)C(F)(F)C(F)(F)C(F)(F)F | inactive | –
OCCCC(F)(F)C(F)(F)C(F)(F)C(F)(F)C(F)(F)C(F)(F)C(F)(F)C(F)(F)F | – | 20.7 µM (active) and 30 µM (active)
NC(=O)C(F)(F)C(F)(F)C(F)(F)C(F)(F)C(N)=O | inactive | –
C=CC(=O)OCC(F)(F)C(F)(F)C(F)(F)COC(=O)C=C | – | 20.7 µM (active) and 23.4 µM (active)
